Most compounds without a hit are left out; they make up all but 3% or so of the library.
L929 necroptosis – inhibitors of zVAD-triggered necroptosis, primary screen, L929 cells. viability rescue, % at 10 µM. hit rate 0.38% among 220,000. L929 zVAD necroptosis rescue, ATP luminescence, 24 h; with zVAD 60 µM. AID 1377, 2008;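 active = activation, scaled between plate controls, above about 75%, limit read from the data; inactive = activation under that limit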
Calpain2 inh – inhibitors of pig calpain II, primary screen, biochemical, fluorogenic peptide substrate, 1536-well. AID 1236, 2008. purified calpain II, 30 min. inhibition, % at 16 µM. hit rate 0.37% among 220,000;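 active = inhibition above about 50%, limit read from the data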
14-3-3 Bad PPI – inhibitors of 14-3-3 zeta/Bad binding, primary screen, biochemical, TR-FRET, bovine 14-3-3 zeta | 14-3-3 protein zeta/delta (Bos taurus), P63103 | inhibition, % at 21.7 µM | TR-FRET 14-3-3zeta/Dy647-pBad peptide displacement, 1 h | hit rate 0.71% among 220,000;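 active = inhibition above about 70%, limit read from the data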
TNF necrop inh – inhibitors of TNF-alpha triggered necroptosis, primary screen, cell-based, Jurkat FADD-/-, single concentration | Jurkat FADD-/- TNF necroptosis rescue, ATP luminescence, 24 h; 0 = TNF only, 100 = no-TNF cells | activation (protection from cell death), % at 10 µM | hit rate 0.068% among 220,000 | AID 463075, 2010;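 active = activation, meaning protection from cell death, of at least 50% relative to plate controls; inactive = activation below 50%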;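 also: necroptosis triggered by 40 ng/mL TNF-alpha added together with compound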
ROMK mod – ROMK potassium channel modulators, primary screen, cell-based, thallium flux, MLSMR library; ATP-sensitive inward rectifier potassium channel 1 (Homo sapiens), P48048; Tet-inducible ROMK, thallium flux fluorescence; actives lie on both sides; B-score at 10 µM; hit rate 2% among 130,000; AID 1918, 2009;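 active = signal ratio slope over the read window, or its plate-corrected B-score, at least 3 SD from the plate mean, either direction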;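 also: B-score of the F/F0 ratio slope over 7 to 12 s after thallium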
Target sequence (P48048 whole entry, looked up): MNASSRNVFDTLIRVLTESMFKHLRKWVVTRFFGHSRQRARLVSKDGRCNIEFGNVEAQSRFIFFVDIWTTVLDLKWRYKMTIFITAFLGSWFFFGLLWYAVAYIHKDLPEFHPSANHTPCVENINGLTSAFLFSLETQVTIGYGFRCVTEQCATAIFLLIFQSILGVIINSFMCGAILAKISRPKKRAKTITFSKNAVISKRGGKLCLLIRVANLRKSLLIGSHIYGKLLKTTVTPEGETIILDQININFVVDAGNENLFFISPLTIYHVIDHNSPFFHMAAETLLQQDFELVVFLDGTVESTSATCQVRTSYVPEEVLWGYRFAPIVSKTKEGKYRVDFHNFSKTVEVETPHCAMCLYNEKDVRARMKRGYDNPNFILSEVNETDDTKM
HMGR II inh – inhibitors of E. faecalis class II HMGR, primary screen, biochemical, Enterococcus faecalis; AID 1066, 2008; purified E. faecalis HMGR, NADPH absorbance 340 nm kinetic; inhibition, % at 10 µM; HMG-CoA reductase (Enterococcus faecalis, mvaE); hit rate 0.41% among 190,000;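 active = inhibition above a set limit, the median over all tested compounds plus 3 SD, cut at about 9.5% in these data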;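 also: enzyme runs in reverse so mevalonate oxidation gives rising NADPH absorbance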
Large screens that a line does not name were inactive; [ ] = another dose, or the depositor's remark.

CC(C)c1nnc(NC(=O)c2ccc3c(c2)OCO3)s1	none
Cc1ccc(NC(=O)CN2C(=O)S/C(=C/c3ccc(-c4cccc(C(=O)O)c4)o3)C2=O)cc1	14-3-3 Bad PPI 88
CCOCCCNC(=S)N1CCN(Cc2ccc3c(c2)OCO3)CC1	14-3-3 Bad PPI 95
CCOC(=O)c1[nH]c2ccc(OC)cc2c1NC(=O)NC(C)C	none (no result: ROMK mod)
Cc1cccc(NC2=NCC(=O)N2Cc2ccccc2)c1	none (no result: ROMK mod)
Cc1ccc(NC(=O)C2CCCN2C(=O)NC2CCCCC2)c(C)c1 (centres undefined)	none (no result: ROMK mod)
O=C(NC(=S)Nc1cccnc1)c1cc2ccccc2o1	ROMK mod 3.5
CC(=O)Cc1nsc(NC(=O)c2cn(-c3ccccc3)nc2-c2ccc(Br)cc2)n1	none (no result: ROMK mod)
CN(C)c1ccc(/C=C/c2ccc3c4ccccc4ccc3[n+]2-c2ccccc2)cc1	none
CS(=O)(=O)N1CCN(c2ccc([N+](=O)[O-])c(NCc3cccnc3)c2)CC1	none
COc1ccc(C(=O)Nc2cccc(-c3cc4ccccc4oc3=O)c2)cc1[N+](=O)[O-]	14-3-3 Bad PPI 75[fluorescence artefact?] (no result: ROMK mod)
O=C(CN1CCN(C(c2ccccc2)c2ccccc2)CC1)N1N=CCC1c1ccccc1 (centres undefined)	TNF necrop inh 68 (no result: ROMK mod, HMGR II inh)
CC(C)C[C@H](NC(=O)c1ccc(OC2CCN(C(=O)C3CC3)CC2)cc1)C(N)=O	none
COc1cccc(NC(=O)CN(C)CC(=O)Nc2ccc(Cl)cc2[N+](=O)[O-])c1	Calpain2 inh 55
O=C(c1ccccc1)N1CCC(c2nc3c(nnn3Cc3ccco3)c(=O)[nH]2)CC1	none (no result: ROMK mod)
O=C(CSc1nnnn1-c1ccccc1)CSc1nnnn1-c1ccccc1	Calpain2 inh 76 (no result: ROMK mod)
CC(=O)c1ccccc1OC(=O)CCN1C(=O)c2ccccc2C1=O	HMGR II inh 13
OCCN(Cc1ccccc1)Cc1cccc(Cl)c1Cl	14-3-3 Bad PPI 88 (no result: ROMK mod)
O=Cc1ccc(OCc2nnsc2Cl)cc1	none
COc1ccc(S(=O)(=O)N2CCC(NC(=O)OCc3c(Cl)cccc3Cl)CC2)cc1	Calpain2 inh 65 (no result: ROMK mod)
CC(=O)Nc1nonc1NC(=O)COc1ccccc1	none
COc1ccc(N(C(=O)COc2ccc(C)cc2)S(=O)(=O)c2ccc(C)cc2)cc1	none
C=CCc1ccccc1OCCCCN1CCCC1	14-3-3 Bad PPI 79 (no result: ROMK mod)
O=C(O)CNc1ccc(S(=O)(=O)C(F)(F)F)cc1[N+](=O)[O-]	none (no result: ROMK mod, HMGR II inh)
Cc1ccccc1NC1=C/C(=N\S(=O)(=O)c2cccs2)c2ccccc2C1=O	none
NNC(=O)C1CC1c1ccc(Cl)cc1 (centres undefined)	HMGR II inh 19
CCOCC(=O)Nc1nc2ccc(OC)cc2s1	none (no result: ROMK mod)
CCn1ncc(-c2ccnc3cc(C(=O)O)nn23)c1C	14-3-3 Bad PPI 70
Cc1ccc(NC(=S)NC(C)CCc2ccccc2)cc1C (centres undefined)	Calpain2 inh 64 (no result: L929 necroptosis)
CCCn1c(=O)[nH]c(=O)c2c1nc(-c1ccc(OC(F)F)cc1)n2CCN1CCOCC1	none
COc1ccc(NS(=O)(=O)c2ccc3c(c2)NC(=O)CO3)cc1	none
COc1ccc(CC(=O)OCc2cc(=O)n3cc(Br)ccc3n2)cc1OC	HMGR II inh 17
S=c1nccc(-c2ccc(Cl)cc2)[nH]1	none (no result: ROMK mod, HMGR II inh)
CC(=O)C1=C(O)C(=O)N(c2ccc(S(=O)(=O)Nc3nccs3)cc2)C1c1ccc(F)cc1 (centres undefined)	none (no result: HMGR II inh)
O=C(c1cc([N+](=O)[O-])ccc1N1CCOCC1)N1CCCC1	none
Cc1cc(/C([O-])=C(/C(=S)Nc2ccc(F)cc2)[n+]2ccccc2)c(C)n1Cc1ccccc1Cl	none
C=CCNCc1cccn1-c1sc2c(c1C#N)CCCC2	14-3-3 Bad PPI 71
C/C(CC(=O)NCc1ccco1)=N\NC(=O)C(c1ccccc1)c1ccccc1	L929 necroptosis 77 (no result: ROMK mod)
COc1cc(CC(=O)Nc2ccc3nc(C)sc3c2)cc(OC)c1OC	none (no result: ROMK mod)
O=C1NN(c2cccc(Br)c2)C(=O)/C1=C/c1ccc(-c2cc([N+](=O)[O-])ccc2O)o1	14-3-3 Bad PPI 80 (no result: ROMK mod, HMGR II inh)

Assay outcomes (PubChem BioAssay)
